# Key:
# Assay in all cases: DAPPL (digital affinity profiling via proximity ligation, sequencing); 10 mM Tris-HCl pH 7.5, 50 mM NaCl, 1 mM DTT, 4% glycerol, room temperature, 30 min; GST-TFs on glutathione beads, 16-mer random dsDNA library, 0.1% formaldehyde crosslink after washing; high values mean tight binding
# FLI1 = biological target: T1, FLI1 (Homo sapiens, UniProt Q01543 1-452); conditions: protein: recombinant; tags: N-terminal GST; dsDNA, one strand shown
# T1 sequence: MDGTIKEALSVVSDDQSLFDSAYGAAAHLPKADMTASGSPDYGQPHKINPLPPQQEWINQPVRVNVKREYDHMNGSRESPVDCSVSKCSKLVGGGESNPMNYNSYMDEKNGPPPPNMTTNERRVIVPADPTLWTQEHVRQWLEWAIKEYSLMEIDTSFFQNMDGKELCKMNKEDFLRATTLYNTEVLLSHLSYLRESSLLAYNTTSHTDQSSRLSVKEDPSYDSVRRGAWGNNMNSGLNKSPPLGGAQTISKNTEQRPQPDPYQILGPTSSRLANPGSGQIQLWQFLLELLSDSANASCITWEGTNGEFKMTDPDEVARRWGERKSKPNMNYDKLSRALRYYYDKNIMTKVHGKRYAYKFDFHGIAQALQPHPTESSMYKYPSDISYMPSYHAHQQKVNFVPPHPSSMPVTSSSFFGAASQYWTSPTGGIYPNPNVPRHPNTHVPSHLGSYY
# Method in brief: (§1)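 Binding signal is defined as a hexamer's read frequency for one factor over its frequency for the tag-only sample. To obtain reads, GST-fused human transcription factors were expressed in yeast, captured on glutathione beads, barcoded with DNA and pooled with that sample. Pools met 200 nmole of a 16-mer random double-stranded DNA library in Tris/NaCl/DTT/glycerol buffer for 30 min at room temperature before washing, 0.1% formaldehyde crosslinking, proximity ligation (BsaI/T4 ligase, 1 h, 37 °C), PCR and Illumina NextSeq500 sequencing.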
# ELK1 = biological target: T2, ELK1 (Homo sapiens, UniProt P19419 1-428); conditions: protein: recombinant; tags: N-terminal GST; dsDNA, one strand shown
# T2 sequence: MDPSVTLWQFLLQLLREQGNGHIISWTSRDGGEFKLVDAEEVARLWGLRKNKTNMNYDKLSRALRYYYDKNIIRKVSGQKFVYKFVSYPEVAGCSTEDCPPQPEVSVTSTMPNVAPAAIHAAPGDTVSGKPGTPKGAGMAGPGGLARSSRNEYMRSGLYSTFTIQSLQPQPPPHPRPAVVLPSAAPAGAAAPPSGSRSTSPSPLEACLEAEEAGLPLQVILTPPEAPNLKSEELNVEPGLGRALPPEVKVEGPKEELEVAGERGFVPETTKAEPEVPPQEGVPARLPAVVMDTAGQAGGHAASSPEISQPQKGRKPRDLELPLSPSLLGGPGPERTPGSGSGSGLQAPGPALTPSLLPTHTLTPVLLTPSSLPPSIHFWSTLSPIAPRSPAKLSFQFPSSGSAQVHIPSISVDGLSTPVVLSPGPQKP
# Method in brief: as §1
# GABPA = biological target: T3, GABPA (Homo sapiens, UniProt Q06546 1-454); conditions: protein: recombinant; tags: N-terminal GST; dsDNA, one strand shown
# T3 sequence: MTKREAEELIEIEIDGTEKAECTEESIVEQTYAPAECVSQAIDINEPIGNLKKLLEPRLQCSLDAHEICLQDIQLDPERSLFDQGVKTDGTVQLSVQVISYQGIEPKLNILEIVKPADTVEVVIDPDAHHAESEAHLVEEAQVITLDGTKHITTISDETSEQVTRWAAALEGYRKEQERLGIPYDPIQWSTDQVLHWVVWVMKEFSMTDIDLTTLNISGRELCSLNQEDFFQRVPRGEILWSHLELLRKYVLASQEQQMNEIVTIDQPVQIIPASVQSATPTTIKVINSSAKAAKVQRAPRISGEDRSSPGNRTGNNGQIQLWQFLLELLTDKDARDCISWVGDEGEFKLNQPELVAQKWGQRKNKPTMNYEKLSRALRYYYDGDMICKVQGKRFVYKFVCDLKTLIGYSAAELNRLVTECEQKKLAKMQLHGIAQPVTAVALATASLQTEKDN
# Method in brief: as §1
# ERG = biological target: T4, ERG (Homo sapiens, UniProt P11308 1-479); conditions: protein: recombinant; tags: N-terminal GST; dsDNA, one strand shown
# T4 sequence: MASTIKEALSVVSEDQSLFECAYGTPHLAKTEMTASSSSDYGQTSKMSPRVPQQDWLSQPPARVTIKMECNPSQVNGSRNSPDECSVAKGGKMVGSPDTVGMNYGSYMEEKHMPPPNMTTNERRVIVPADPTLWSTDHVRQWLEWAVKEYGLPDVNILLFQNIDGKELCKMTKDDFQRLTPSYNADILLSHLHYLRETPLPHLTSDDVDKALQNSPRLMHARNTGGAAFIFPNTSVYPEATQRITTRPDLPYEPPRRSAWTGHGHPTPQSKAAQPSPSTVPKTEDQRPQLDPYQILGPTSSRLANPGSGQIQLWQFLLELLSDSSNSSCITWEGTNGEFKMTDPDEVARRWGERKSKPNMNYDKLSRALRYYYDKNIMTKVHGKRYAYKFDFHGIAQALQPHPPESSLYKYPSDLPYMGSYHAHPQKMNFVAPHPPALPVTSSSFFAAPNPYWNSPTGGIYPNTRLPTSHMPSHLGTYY
# Method in brief: as §1
# ELF1 = ELF1 (Homo sapiens, UniProt P32519 1-619); conditions: protein: recombinant; tags: N-terminal GST; dsDNA, one strand shown
# Method in brief: as §1
# EHF = biological target: T5, EHF (Homo sapiens, UniProt Q9NZC4 1-300); conditions: protein: recombinant; tags: N-terminal GST; dsDNA, one strand shown
# T5 sequence: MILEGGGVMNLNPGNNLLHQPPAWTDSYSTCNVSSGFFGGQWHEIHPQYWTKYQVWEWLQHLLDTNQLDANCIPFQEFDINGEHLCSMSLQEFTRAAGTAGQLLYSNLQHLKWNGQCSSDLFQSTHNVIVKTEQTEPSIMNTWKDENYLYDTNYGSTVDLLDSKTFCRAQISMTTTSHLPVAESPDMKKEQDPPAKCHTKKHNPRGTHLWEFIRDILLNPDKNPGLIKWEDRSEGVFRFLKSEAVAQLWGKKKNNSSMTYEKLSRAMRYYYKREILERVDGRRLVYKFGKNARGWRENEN
# Method in brief: as §1
# SPI1 = SPI1 (Homo sapiens, UniProt P17947 1-270); conditions: protein: recombinant; tags: N-terminal GST; dsDNA, one strand shown
# Method in brief: as §1
# SPIB = SPIB (Homo sapiens, UniProt Q01892 1-262); conditions: protein: recombinant; tags: N-terminal GST; dsDNA, one strand shown
# Method in brief: as §1
# ELK3 = biological target: T6, ELK3 (Homo sapiens, UniProt P41970 1-407); conditions: protein: recombinant; tags: N-terminal GST; dsDNA, one strand shown
# T6 sequence: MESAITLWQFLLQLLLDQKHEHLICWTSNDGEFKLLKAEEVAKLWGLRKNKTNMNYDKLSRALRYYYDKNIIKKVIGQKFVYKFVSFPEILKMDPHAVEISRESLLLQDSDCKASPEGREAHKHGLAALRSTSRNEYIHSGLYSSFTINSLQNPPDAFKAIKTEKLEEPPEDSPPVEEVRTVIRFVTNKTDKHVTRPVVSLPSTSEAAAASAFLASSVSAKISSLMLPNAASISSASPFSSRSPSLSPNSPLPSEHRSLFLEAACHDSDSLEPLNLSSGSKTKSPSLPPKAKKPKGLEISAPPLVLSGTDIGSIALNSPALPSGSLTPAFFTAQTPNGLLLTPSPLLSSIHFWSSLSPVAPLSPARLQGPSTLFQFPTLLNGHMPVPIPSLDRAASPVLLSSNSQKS
# Method in brief: as §1
# FEV = biological target: T7, FEV (Homo sapiens, UniProt Q99581 1-238); conditions: protein: recombinant; tags: N-terminal GST; dsDNA, one strand shown
# T7 sequence: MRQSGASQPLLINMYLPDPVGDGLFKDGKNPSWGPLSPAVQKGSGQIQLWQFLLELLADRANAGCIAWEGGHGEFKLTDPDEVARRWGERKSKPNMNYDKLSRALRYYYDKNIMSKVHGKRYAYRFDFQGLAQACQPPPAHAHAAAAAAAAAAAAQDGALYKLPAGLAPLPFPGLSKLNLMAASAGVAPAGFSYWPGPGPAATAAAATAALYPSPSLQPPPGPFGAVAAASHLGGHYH
# Method in brief: as §1
# ETV5 = ETV5 (Homo sapiens, UniProt P41161 1-510); conditions: protein: recombinant; tags: N-terminal GST; dsDNA, one strand shown
# Method in brief: as §1
# HSF1 = HSF1 (Homo sapiens, UniProt Q00613 1-529); conditions: protein: recombinant; tags: N-terminal GST; chain copies: 3; dsDNA, one strand shown
# Method in brief: as §1
# SPIC = biological target: T8, SPIC (Homo sapiens, UniProt Q8N5J4 1-248); conditions: protein: recombinant; tags: N-terminal GST; dsDNA, one strand shown
# T8 sequence: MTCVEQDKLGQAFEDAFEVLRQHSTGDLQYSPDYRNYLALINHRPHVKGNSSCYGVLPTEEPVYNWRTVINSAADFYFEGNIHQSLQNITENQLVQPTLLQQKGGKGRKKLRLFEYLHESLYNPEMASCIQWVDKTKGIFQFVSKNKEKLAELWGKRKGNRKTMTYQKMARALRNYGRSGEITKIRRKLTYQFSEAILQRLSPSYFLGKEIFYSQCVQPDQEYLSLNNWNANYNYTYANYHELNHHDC
# Method in brief: as §1
# ELF4 = ELF4 (Homo sapiens, UniProt Q99607 1-663); conditions: protein: recombinant; tags: N-terminal GST; dsDNA, one strand shown
# Method in brief: as §1
# ELK4 = biological target: T9, ELK4 (Homo sapiens, UniProt P28324-2 1-405); conditions: protein: recombinant; tags: N-terminal GST; dsDNA, one strand shown
# T9 sequence: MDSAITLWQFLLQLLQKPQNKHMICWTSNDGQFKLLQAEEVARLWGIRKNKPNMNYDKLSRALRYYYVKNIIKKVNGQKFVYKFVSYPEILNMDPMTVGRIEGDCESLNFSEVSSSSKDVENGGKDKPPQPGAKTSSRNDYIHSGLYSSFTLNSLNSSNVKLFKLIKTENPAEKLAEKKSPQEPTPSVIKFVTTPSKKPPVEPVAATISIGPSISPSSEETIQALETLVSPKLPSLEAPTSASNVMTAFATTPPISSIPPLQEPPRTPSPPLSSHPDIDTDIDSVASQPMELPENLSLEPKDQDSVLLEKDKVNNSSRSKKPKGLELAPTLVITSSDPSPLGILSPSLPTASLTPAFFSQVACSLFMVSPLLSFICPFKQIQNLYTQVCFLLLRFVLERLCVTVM
# Method in brief: as §1
# ETV2 = biological target: T10, ETV2 (Homo sapiens, UniProt O00321 1-342); conditions: protein: recombinant; tags: N-terminal GST; dsDNA, one strand shown
# T10 sequence: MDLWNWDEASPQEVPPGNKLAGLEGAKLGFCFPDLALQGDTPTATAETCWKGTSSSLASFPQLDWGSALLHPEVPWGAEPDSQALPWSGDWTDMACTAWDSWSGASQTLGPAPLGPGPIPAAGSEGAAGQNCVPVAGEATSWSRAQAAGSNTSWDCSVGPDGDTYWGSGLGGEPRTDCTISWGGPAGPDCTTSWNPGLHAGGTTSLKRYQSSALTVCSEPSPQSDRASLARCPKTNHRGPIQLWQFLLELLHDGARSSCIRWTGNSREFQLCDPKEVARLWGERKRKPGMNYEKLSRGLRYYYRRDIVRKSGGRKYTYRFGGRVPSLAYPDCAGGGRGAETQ
# Method in brief: as §1
# ELF3 = biological target: T11, ELF3 (Homo sapiens, UniProt P78545 1-371); conditions: protein: recombinant; tags: N-terminal GST; dsDNA, one strand shown
# T11 sequence: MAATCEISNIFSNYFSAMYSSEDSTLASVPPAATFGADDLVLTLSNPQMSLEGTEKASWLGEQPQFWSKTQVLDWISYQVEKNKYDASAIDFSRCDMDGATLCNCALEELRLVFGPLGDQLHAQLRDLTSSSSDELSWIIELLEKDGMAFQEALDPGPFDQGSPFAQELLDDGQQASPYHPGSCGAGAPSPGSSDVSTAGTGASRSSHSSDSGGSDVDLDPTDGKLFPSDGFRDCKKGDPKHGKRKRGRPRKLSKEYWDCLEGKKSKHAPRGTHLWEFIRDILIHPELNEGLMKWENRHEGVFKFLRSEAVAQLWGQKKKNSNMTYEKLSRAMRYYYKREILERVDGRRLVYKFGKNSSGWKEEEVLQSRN
# Method in brief: as §1
# CRX = CRX (Homo sapiens, UniProt O43186 1-299); conditions: protein: recombinant; tags: N-terminal GST; dsDNA, one strand shown
# Method in brief: as §1
# ETV1 = ETV1 (Homo sapiens, UniProt P50549 1-477); conditions: protein: recombinant; tags: N-terminal GST; dsDNA, one strand shown
# Method in brief: as §1
# ETV5, sequence (P41161 whole entry): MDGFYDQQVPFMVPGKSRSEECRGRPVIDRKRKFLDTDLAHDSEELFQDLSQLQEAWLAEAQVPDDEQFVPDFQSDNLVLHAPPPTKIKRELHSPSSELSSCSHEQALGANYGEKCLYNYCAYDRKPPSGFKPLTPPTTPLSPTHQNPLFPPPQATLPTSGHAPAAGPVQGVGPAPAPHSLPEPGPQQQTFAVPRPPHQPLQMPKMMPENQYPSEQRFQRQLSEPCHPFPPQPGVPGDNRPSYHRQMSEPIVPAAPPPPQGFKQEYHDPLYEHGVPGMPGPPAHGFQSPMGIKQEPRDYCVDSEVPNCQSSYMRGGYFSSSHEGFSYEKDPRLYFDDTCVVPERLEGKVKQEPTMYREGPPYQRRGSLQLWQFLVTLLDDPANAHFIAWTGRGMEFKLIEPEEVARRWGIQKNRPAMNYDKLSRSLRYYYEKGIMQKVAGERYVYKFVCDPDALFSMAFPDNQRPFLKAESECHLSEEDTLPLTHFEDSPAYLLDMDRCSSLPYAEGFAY
# HSF1, sequence (Q00613 whole entry): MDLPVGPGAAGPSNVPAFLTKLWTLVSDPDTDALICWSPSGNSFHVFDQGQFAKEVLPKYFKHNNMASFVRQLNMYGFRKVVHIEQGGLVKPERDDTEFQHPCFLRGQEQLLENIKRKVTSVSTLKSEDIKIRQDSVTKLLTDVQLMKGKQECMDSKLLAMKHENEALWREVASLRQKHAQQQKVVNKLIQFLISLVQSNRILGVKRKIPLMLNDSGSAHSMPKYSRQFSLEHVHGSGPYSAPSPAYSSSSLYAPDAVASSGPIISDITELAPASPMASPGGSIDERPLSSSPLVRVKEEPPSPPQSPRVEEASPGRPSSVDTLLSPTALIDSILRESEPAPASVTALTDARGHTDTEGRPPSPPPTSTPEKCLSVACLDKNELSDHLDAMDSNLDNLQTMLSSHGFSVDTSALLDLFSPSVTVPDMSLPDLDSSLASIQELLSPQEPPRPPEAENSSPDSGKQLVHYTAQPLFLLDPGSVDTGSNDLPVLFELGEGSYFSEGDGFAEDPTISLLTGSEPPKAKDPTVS
# CRX, sequence (O43186 whole entry): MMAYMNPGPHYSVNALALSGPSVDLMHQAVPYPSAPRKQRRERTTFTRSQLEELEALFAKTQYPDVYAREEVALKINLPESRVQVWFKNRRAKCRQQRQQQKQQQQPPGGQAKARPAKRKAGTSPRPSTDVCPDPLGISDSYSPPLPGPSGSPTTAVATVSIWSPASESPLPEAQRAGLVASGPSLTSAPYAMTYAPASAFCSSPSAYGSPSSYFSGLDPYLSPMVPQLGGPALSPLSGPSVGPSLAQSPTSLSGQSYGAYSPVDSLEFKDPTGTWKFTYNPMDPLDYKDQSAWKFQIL
# ETV1, sequence (P50549 whole entry): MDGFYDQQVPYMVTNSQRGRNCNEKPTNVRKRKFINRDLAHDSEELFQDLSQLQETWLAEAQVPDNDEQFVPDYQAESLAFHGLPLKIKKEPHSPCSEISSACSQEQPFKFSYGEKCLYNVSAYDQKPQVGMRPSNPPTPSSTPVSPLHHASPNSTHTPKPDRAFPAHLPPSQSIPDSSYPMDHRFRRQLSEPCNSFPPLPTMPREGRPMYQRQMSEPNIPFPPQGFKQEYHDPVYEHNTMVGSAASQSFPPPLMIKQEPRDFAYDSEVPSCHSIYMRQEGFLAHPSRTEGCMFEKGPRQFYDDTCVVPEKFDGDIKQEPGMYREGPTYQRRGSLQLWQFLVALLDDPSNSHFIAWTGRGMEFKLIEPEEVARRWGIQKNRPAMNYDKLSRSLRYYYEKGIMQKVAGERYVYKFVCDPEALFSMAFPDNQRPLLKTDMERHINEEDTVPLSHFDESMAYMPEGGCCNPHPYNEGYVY
# SPIB, sequence (Q01892 whole entry): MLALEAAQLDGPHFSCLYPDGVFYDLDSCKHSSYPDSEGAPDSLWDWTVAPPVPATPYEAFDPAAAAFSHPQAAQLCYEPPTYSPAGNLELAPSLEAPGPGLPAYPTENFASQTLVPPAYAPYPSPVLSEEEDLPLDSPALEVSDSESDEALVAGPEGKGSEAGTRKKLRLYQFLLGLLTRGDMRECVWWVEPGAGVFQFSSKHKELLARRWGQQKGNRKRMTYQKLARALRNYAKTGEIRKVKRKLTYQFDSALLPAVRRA
# ELF4, sequence (Q99607 whole entry): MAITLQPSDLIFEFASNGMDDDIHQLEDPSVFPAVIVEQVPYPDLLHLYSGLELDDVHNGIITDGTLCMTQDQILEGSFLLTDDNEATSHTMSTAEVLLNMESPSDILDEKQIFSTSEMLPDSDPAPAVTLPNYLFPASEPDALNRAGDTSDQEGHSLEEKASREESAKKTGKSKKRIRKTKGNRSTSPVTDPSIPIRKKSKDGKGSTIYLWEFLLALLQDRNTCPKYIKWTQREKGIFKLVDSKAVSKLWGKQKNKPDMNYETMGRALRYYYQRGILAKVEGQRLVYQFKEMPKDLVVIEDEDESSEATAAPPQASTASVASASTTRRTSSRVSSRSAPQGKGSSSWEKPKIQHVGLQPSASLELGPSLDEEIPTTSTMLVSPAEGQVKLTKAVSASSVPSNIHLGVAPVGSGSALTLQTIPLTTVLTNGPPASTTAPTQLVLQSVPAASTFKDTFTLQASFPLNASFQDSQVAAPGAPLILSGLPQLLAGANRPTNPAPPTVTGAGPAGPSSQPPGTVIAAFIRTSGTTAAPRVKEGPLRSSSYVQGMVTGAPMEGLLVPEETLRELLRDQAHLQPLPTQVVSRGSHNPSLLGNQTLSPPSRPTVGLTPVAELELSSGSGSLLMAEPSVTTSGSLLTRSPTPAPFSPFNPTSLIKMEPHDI
# ELF1, sequence (P32519 whole entry): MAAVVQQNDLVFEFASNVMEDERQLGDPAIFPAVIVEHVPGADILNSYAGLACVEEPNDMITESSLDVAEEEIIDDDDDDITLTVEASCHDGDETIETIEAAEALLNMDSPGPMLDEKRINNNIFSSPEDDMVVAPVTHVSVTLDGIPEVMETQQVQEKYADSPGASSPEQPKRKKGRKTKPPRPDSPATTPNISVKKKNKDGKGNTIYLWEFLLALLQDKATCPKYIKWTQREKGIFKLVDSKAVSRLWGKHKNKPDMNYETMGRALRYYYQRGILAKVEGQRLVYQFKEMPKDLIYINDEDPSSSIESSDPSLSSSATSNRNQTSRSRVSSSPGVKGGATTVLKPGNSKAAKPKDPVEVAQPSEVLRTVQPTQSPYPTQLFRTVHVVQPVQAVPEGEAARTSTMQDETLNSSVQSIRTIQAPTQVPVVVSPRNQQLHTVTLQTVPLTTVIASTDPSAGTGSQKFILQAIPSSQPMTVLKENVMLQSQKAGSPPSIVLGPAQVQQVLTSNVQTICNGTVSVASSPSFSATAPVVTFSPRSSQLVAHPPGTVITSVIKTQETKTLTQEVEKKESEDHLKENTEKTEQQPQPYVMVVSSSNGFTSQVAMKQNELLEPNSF
sequence,measurement,setting,value
CATTTT,binding signal,FLI1,"1.24 fold enrichment (6-mer frequency, TF over GST control)"
same,binding signal,ELK1,"1.04 fold enrichment (6-mer frequency, TF over GST control)"
same,binding signal,GABPA,"1.23 fold enrichment (6-mer frequency, TF over GST control)"
same,binding signal,ERG,"1.14 fold enrichment (6-mer frequency, TF over GST control)"
same,binding signal,ELF1,"1.18 fold enrichment (6-mer frequency, TF over GST control)"
same,binding signal,EHF,"1.16 fold enrichment (6-mer frequency, TF over GST control)"
same,binding signal,SPI1,"1.39 fold enrichment (6-mer frequency, TF over GST control)"
same,binding signal,SPIB,"1.23 fold enrichment (6-mer frequency, TF over GST control)"
same,binding signal,ELK3,"1.15 fold enrichment (6-mer frequency, TF over GST control)"
same,binding signal,FEV,"1.19 fold enrichment (6-mer frequency, TF over GST control)"
same,binding signal,ETV5,"1.23 fold enrichment (6-mer frequency, TF over GST control)"
same,binding signal,HSF1,"1.19 fold enrichment (6-mer frequency, TF over GST control)"
same,binding signal,SPIC,"1.18 fold enrichment (6-mer frequency, TF over GST control)"
same,binding signal,ELF4,"1.32 fold enrichment (6-mer frequency, TF over GST control)"
same,binding signal,ELK4,"1.32 fold enrichment (6-mer frequency, TF over GST control)"
same,binding signal,ETV2,"1.35 fold enrichment (6-mer frequency, TF over GST control)"
same,binding signal,ELF3,"1.21 fold enrichment (6-mer frequency, TF over GST control)"
same,binding signal,CRX,"1.04 fold enrichment (6-mer frequency, TF over GST control)"
same,binding signal,ETV1,"1.24 fold enrichment (6-mer frequency, TF over GST control)"

# Source: article PMC7862700, “An all-to-all approach to the identification of sequence-specific readers for epigenetic DNA modifications on cytosine”
